According to ChEMBL document CHEMBL2218924, “A broad activity screen in support of a chemogenomic map for kinase signalling research and drug discovery” (Biochem J, 2013):

Target: T1, Ephrin type-B receptor 2 (Homo sapiens) (UniProt P29323)
T1 sequence (whole entry): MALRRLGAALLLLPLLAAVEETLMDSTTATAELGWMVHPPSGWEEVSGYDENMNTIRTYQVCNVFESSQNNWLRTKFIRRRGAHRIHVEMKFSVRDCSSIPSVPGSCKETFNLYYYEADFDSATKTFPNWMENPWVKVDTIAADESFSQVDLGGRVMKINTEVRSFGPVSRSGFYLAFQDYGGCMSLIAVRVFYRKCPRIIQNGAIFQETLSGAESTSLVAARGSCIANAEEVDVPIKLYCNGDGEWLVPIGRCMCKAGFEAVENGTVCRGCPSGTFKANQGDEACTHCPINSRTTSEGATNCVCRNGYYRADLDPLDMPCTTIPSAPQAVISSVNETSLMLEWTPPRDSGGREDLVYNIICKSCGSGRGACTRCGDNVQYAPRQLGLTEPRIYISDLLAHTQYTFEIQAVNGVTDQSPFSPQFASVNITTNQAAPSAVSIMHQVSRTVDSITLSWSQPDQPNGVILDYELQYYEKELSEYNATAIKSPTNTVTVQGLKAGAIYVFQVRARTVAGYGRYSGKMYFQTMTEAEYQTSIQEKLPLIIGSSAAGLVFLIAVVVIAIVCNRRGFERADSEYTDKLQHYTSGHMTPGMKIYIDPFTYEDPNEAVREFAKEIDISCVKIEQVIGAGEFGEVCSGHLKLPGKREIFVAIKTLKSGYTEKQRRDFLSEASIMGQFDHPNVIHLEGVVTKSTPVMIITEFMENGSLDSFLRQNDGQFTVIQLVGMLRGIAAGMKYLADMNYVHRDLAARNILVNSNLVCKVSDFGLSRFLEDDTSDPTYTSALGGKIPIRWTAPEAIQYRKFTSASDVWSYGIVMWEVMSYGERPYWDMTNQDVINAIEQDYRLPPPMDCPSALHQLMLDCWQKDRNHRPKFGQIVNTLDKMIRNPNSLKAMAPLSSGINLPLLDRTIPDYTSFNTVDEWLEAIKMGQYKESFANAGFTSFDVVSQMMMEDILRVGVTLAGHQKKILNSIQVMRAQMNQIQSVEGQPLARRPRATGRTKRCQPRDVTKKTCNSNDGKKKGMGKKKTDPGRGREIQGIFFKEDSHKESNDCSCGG
Details: at 1 µM; call rule not given here

Row | SMILES | residual activity [%]
1 | CC(C)(C)n1nc(Cc2cccc3ccccc23)c2c(N)ncnc21 | 3
2 | COc1cc2nccc(Oc3ccc(NC(=O)Nc4cc(C)on4)c(Cl)c3)c2cc1OC | -2
3 | O=C1Cc2c([nH]c3ccc(Br)cc23)-c2ccccc2N1 | 121
4 | Nc1ncnc2c1c(-c1ccc(Oc3ccccc3)cc1)cn2C1CCCC1 | 108
5 | COc1ccc(COc2ccc(Cc3cnc(N)nc3N)cc2OC)cc1 | 108
6 | O=C(CCCc1ccc(-c2ccccc2F)cc1)Nc1ccc(O)cc1 | 107
7 | CC(C)[C@H](CO)Nc1nc(Nc2cc(N)cc(Cl)c2)c2ncn(C(C)C)c2n1 | 92
8 | O=c1cc(N2CCNCC2)oc2c(-c3ccccc3)cccc12 | 103
9 | COc1ccc2c(c1)c(C1=C(c3c[nH]c4ccccc34)C(=O)NC1=O)cn2CCCN(C)C | 109
10 | CCCC(=O)Oc1ccc2[nH]c(C(=O)c3cc4ccccc4[nH]3)cc2c1 | 120
11 | CCCCc1c(-c2ccc(OC)cc2)[nH]c2nccnc12 | 101
12 | Cn1c2ccccc2c2c3c(c4c5ccccc5n(CCC#N)c4c21)CNC3=O | 116
13 | NC(=O)Nc1sc(-c2ccc(F)cc2)cc1C(N)=O | 93
14 | CCCCc1c(-c2ccc(O)cc2)[nH]c2nccnc12 | 96

Target: T1, Ephrin type-B receptor 2 (Homo sapiens)
Details: at 10 µM

Row | SMILES | residual activity [%]
15 | CC(C)(C)n1nc(Cc2cccc3ccccc23)c2c(N)ncnc21 | -1
16 | COc1cc2nccc(Oc3ccc(NC(=O)Nc4cc(C)on4)c(Cl)c3)c2cc1OC | -1
17 | Fc1ccc(-c2nc3n(c2-c2ccncc2)CCS3)cc1 | 91
18 | O=C1Cc2c([nH]c3ccc(Br)cc23)-c2ccccc2N1 | 120
19 | Nc1ncnc2c1c(-c1ccc(Oc3ccccc3)cc1)cn2C1CCCC1 | 101
20 | COc1ccc(COc2ccc(Cc3cnc(N)nc3N)cc2OC)cc1 | 129
21 | O=C(CCCc1ccc(-c2ccccc2F)cc1)Nc1ccc(O)cc1 | 112
22 | CC(C)[C@H](CO)Nc1nc(Nc2cc(N)cc(Cl)c2)c2ncn(C(C)C)c2n1 | 7
23 | CCCC(=O)Oc1ccc2[nH]c(C(=O)c3cc4ccccc4[nH]3)cc2c1 | 131
24 | CCCCc1c(-c2ccc(OC)cc2)[nH]c2nccnc12 | 89
25 | Cn1c2ccccc2c2c3c(c4c5ccccc5n(CCC#N)c4c21)CNC3=O | 111
26 | NC(=O)Nc1sc(-c2ccc(F)cc2)cc1C(N)=O | 19
27 | Nc1ncnc2[nH]nc(Nc3ccc(F)cc3)c12 | 9
28 | CCCCc1c(-c2ccc(O)cc2)[nH]c2nccnc12 | 82
29 | COc1cc2c(cc1OC)-c1n[nH]c(Nc3cccc(F)c3)c1C2 | 64

Target: T2, Ephrin type-B receptor 3 (Homo sapiens) (UniProt P54753)
T2 sequence (whole entry): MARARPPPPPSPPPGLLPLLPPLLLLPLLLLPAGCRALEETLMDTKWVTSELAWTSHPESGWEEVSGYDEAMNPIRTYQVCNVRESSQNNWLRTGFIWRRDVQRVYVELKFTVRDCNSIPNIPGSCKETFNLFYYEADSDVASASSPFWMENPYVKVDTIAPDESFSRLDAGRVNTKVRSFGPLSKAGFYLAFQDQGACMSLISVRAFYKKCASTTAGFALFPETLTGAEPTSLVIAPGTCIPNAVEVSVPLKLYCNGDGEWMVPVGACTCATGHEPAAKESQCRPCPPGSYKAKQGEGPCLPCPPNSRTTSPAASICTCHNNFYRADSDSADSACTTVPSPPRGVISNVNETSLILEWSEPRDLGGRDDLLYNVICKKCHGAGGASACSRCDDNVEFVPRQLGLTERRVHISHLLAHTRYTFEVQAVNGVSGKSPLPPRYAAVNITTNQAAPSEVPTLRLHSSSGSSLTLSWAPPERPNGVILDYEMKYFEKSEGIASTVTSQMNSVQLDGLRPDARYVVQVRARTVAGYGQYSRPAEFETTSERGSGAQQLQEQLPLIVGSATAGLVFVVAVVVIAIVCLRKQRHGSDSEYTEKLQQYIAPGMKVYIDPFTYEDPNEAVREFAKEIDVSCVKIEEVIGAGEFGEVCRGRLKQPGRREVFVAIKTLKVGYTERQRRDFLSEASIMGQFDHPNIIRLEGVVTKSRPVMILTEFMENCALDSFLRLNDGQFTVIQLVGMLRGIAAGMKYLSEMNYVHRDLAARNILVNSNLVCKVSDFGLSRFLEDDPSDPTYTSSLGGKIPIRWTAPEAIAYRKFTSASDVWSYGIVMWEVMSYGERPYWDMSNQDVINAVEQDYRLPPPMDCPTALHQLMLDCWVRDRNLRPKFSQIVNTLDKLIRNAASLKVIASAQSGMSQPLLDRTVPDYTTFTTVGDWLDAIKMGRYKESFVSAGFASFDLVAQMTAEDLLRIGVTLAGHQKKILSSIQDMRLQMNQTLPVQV
Details: at 1 µM

Row | SMILES | residual activity
30 | CC(C)(C)n1nc(Cc2cccc3ccccc23)c2c(N)ncnc21 | 112% (inactive)
31 | O=C1Nc2ccc(Cl)cc2/C1=C/c1cc(Cl)c(O)c(Cl)c1 | 113% (inactive)
32 | Nc1ncnc2c1c(-c1ccc(Oc3ccccc3)cc1)cn2C1CCCC1 | 104% (inactive)
33 | COc1ccc(COc2ccc(Cc3cnc(N)nc3N)cc2OC)cc1 | 114% (inactive)
34 | O=C(CCCc1ccc(-c2ccccc2F)cc1)Nc1ccc(O)cc1 | 109% (inactive)
35 | O=C1NC(=O)c2c1c1c3ccccc3[nH]c1n1cncc21 | 121% (inactive)
36 | CC(C)[C@H](CO)Nc1nc(Nc2cc(N)cc(Cl)c2)c2ncn(C(C)C)c2n1 | 92% (inactive)
37 | CN(C)S(=O)(=O)c1ccc2c(c1)/C(=C/c1cc3c([nH]1)CCCC3)C(=O)N2 | 120% (inactive)
38 | COc1ccc2c(c1)c(C1=C(c3c[nH]c4ccccc34)C(=O)NC1=O)cn2CCCN(C)C | 111% (inactive)
39 | CCN(CC)CCNC(=O)c1c(C)[nH]c(/C=C2\C(=O)Nc3ccc(Cl)cc32)c1C | 129% (inactive)
40 | CCCC(=O)Oc1ccc2[nH]c(C(=O)c3cc4ccccc4[nH]3)cc2c1 | 102% (inactive)
41 | CCCCc1c(-c2ccc(OC)cc2)[nH]c2nccnc12 | 121% (inactive)
42 | Cn1c2ccccc2c2c3c(c4c5ccccc5n(CCC#N)c4c21)CNC3=O | 105% (inactive)
43 | NC(=O)Nc1sc(-c2ccc(F)cc2)cc1C(N)=O | 117% (inactive)
44 | Nc1ncnc2[nH]nc(Nc3ccc(F)cc3)c12 | 123% (inactive)

Target: T2, Ephrin type-B receptor 3 (Homo sapiens)
Details: at 10 µM

Row | SMILES | residual activity [%]
45 | CC(C)(C)n1nc(Cc2cccc3ccccc23)c2c(N)ncnc21 | 12
46 | COc1cc2ncnc(Nc3cccc(Cl)c3)c2cc1OC | 121
47 | O=C1Nc2ccc(Cl)cc2/C1=C/c1cc(Cl)c(O)c(Cl)c1 | 115
48 | Nc1ncnc2c1c(-c1ccc(Oc3ccccc3)cc1)cn2C1CCCC1 | 117
49 | COc1ccc(COc2ccc(Cc3cnc(N)nc3N)cc2OC)cc1 | 110
50 | CSc1nc(-c2ccc(F)cc2)c(-c2ccnc(NC(C)c3ccccc3)c2)[nH]1 (configuration not stated) | 80
51 | O=C(CCCc1ccc(-c2ccccc2F)cc1)Nc1ccc(O)cc1 | 97
52 | COc1cc2nccc(Oc3ccc(NC(=S)NC(=O)c4ccccc4C)cc3)c2cc1OC | 129
53 | O=C1NC(=O)c2c1c1c3ccccc3[nH]c1n1cncc21 | 97
54 | CC(C)[C@H](CO)Nc1nc(Nc2cc(N)cc(Cl)c2)c2ncn(C(C)C)c2n1 | 116
55 | CC(C)c1nn(-c2c(Cl)cccc2Cl)c2nc(Cc3ccc(OCCO)cc3)[nH]c(=O)c12 | 108
56 | CN(C)S(=O)(=O)c1ccc2c(c1)/C(=C/c1cc3c([nH]1)CCCC3)C(=O)N2 | 94
57 | COc1ccc2c(c1)c(C1=C(c3c[nH]c4ccccc34)C(=O)NC1=O)cn2CCCN(C)C | 124
58 | CCN(CC)CCNC(=O)c1c(C)[nH]c(/C=C2\C(=O)Nc3ccc(Cl)cc32)c1C | 130
59 | CCCCc1c(-c2ccc(OC)cc2)[nH]c2nccnc12 | 109
60 | Cn1c2ccccc2c2c3c(c4c5ccccc5n(CCC#N)c4c21)CNC3=O | 118
61 | NC(=O)Nc1sc(-c2ccc(F)cc2)cc1C(N)=O | 117
62 | Nc1ncnc2[nH]nc(Nc3ccc(F)cc3)c12 | 107
